Assay outcomes: PubChem BioAssay, National Center for Advancing Translational Sciences (NCATS)
Sampled rows, rich in hits. Any-hit rate of the full collection: about 6.9%.
IL-1B inflam inh – qHTS for Inhibitors of Inflammasome Signaling: IL-1-beta AlphaLISA Primary Screen. THP-1 LPS/ATP IL-1B secretion, AlphaLISA, 16 h; active compounds read low. activity change, % at 57.5 µM. 360,000 compounds, 4.7% hits. AID 743279, 2014; in the data active means activity change below about -50%; inconclusive means mostly about -30% to -49%; further: on the % scale 0 is the no-effect control and ±100 the full control effect
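THP-1 cells pretreated 1 hr with compounds (up to 57.5 uM final), then stimulated with LPS (250 ng/mL final) plus ATP (1.25 mM final); secreted IL-1B measured by AlphaLISA after 16 hr, decreased signal indicating inhibition.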
Giardia kill – Small Molecules that selectively kill Giardia lamblia: qHTS; Giardia lamblia trophozoite viability; activity change, % at 7.66 µM, hits read low; 340,000 compounds, 0.15% hits; AID 540267, 2011; in the data active means activity change below about -80%; inconclusive means between about -30% and that limit;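 further: parasites exposed to compound for two days anaerobically before the ATP read; on the % scale 0 is the no-effect control and ±100 the full control effect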
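Luminescence from cellular ATP indicates surviving trophozoites (100 cells/well) following 48 hrs anaerobic compound treatment at 37 deg C; signal develops 15-30 min at room temperature.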
MCF10A rerep – A quantitative high throughput screen for small molecules that induce DNA re-replication in MCF 10a normal breast cells | MCF 10A DNA re-replication, Hoechst nuclear intensity, 48 h | Potency, µM (titrated, usually from 46.1 µM), for the others: top-dose activity, positive = re-replication, usual class: activators | 350,000 compounds, 2.9% hits; further: potency means the concentration at half of the fitted maximal effect; % of control where 0% means no effect; nearly all actives have a fitted effect of over 50% in size
Vif-APOBEC3F blk – qHTS for Inhibitors of Vif-A3F Interactions: qHTS; HeLa A3F-eYFP + Vif (tagged APOBEC3F with the HIV-1 protein that degrades it), YFP fluorescence increase; Potency, µM (series often up to 46.1 µM), without a hit: at the highest dose activity, negative = active; 390,000 compounds, 0.2% hits; AID 602313, 2012; further: potency means the concentration at half of the fitted maximal effect; % of control where 0% means no effect; nearly all actives have a fitted effect of over 65% in size
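Fluorescence increase (Ex 488/Em 500-530) after overnight compound treatment at 37 deg C flags inhibition of Vif-driven A3F-eYFP loss in stable HeLa A3F-eYFP/Vif cells seeded overnight beforehand.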
Vif-APOBEC3G blk – qHTS for Inhibitors of Vif-A3G Interactions: qHTS | HeLa A3G-eYFP + Vif (tagged APOBEC3G with the HIV-1 protein that degrades it), YFP fluorescence, overnight | Potency, µM (doses to about 46.1 µM), for inactives: at the top dose activity, negative = active, usual class: inhibitors | 410,000 compounds, 0.076% hits; further: potency means the concentration at half of the fitted maximal effect; on the % scale 0 is the no-effect control and ±100 the full control effect; nearly all actives have a fitted effect of over 60% in size
Target sequence (Q9HC16 whole entry, looked up): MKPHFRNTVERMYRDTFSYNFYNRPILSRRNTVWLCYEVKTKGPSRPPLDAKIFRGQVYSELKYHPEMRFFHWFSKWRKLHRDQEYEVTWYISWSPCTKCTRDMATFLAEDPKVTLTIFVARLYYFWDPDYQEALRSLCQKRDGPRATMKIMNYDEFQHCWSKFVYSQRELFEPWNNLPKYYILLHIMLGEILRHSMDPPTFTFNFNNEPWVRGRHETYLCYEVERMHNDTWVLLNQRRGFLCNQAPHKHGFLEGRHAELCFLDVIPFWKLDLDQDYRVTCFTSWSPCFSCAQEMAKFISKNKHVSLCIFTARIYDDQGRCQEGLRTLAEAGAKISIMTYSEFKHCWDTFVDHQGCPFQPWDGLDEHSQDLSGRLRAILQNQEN
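HeLa cells stably expressing Vif and C-terminally eYFP-tagged A3G, seeded overnight at 37 deg C, then exposed to compound by pintool overnight at 37 deg C. Rise in yellow fluorescence (Ex 488/Em 500-530, Acumen) marks blocked Vif-driven A3G degradation.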
SW480 rereplic – A quantitative high throughput screen for small molecules that induce DNA re-replication in SW480 colon adenocarcinoma cells; 340,000 compounds, 1.8% hits; Potency, µM (series often up to 46.1 µM), for inactives: at the highest dose re-replication activation, most hits filed as activators; SW480 DNA re-replication, Hoechst DNA content imaging, 48 h; further: potency means the concentration at half of the fitted maximal effect; % of control where 0% means no effect; nearly all actives have a fitted effect of over 55% in size
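250 cells/well; 23 nL cpd via pin tool; 48 hr, 37 C, 5% CO2; Hoechst 40 min; imager read of total nuclear intensity, ex 405/em 500-530 nm.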
* = called active by the depositor; ? = inconclusive; / = no result shown; [ ] = another dose, or the depositor's remark. Unless noted, the call rests on the fitted dose curve; in most records, active means well fitted curve in the direction sought with a large enough effect; inconclusive means small, poorly fitted or top-dose-only effect, or another doubt; inactive means no such curve, though single readings can be large; an effect the other way counts as inactive or inconclusive.

SMILES	IL-1B inflam inh	Giardia kill	MCF10A rerep	Vif-APOBEC3F blk	Vif-APOBEC3G blk	SW480 rereplic
Cc1ccc(Sc2ccc(/C=N/O)cc2[N+](=O)[O-])cc1	4	17	21µM*	-6%	-10%	?
O=C(NC(=S)N1CCOCC1)c1ccc([N+](=O)[O-])cc1	27	22	-98%	5%	-1%	0.65µM*
CCCCC(=O)N1c2ccccc2C(C)(c2ccccc2)CC1(C)C (centres undefined)	/	/	/	0%	-1%	/
O=C(/C=C/c1cccs1)c1cc(Br)ccc1OC(=O)N1CCOCC1	-98*	-14	?	-12%	-11%	?
CN(Cc1ccccc1)S(=O)(=O)c1nnc(NC(=O)c2ccccc2Cl)s1	/	/	/	1%	6%	/
COc1ccc(CCNC(=O)CN(c2cccc([N+](=O)[O-])c2)S(C)(=O)=O)cc1	13	-1	2%	6%	-10%	-14%
COc1ccccc1CNC(=O)CCCCn1c(=O)c2ccccc2n(Cc2ccccc2F)c1=O	/	/	/	-26%	-7%	/
CC(C)CN(CC(C)C)C(=S)Nc1ccc(Cl)cc1	11	-3	18µM*	1%	-6%	10%
Cc1ccc(C)c(N2CCN(C(=O)C3CCC(CNS(=O)(=O)c4ccc(Br)s4)CC3)CC2)c1 (centres undefined)	/	/	/	-12%	1%	/
CCCCCCNC(=O)C(C#N)c1nc2ccccc2nc1N1CCCC1 (centres undefined)	19	4	13µM*	-7%	-2%	?
Cc1ccccc1N=Cc1c(O)n(-c2nccs2)c(=O)c2ccccc12	-55*	5	30%	-2%	0%	-5%
O=C(NC(c1ccc(Cl)cc1)c1cnccn1)C1CCN(Cc2ccccc2)CC1 (centres undefined)	-2	/	/	/	-1%	/
COc1cc(OC)cc(-c2c(-c3cccs3)c3cc(-c4ccc(OC)c(F)c4)ccc3n2C)c1	-3	4	6%	6%	2%	?
O=[N+]([O-])c1ccc(CS(=O)c2ccccc2)cc1 (centres undefined)	12	-4	1%	-11%	-4%	1%
Nc1nc(Sc2ccc([N+](=O)[O-])c3nonc23)c2[nH]cnc2n1	-119*	-2	?	?	?	?
S=C(NCCCc1cnc[nH]1)NCCCN(Cc1ccc(Cl)cc1)c1ccc(-c2ccccc2)cn1	/	-3	/	/	-15%	/
O=[N+]([O-])c1cccc2c(N3CCCC3)ccnc12	-64*	?	?	1%	-5%	?
COc1cc(NC(=O)CSCC(=O)Nc2cccc(C(F)(F)F)c2)c(Cl)cc1Cl	-62*	-8	3%	-7%	0%	16%
Cc1cc([N+](=O)[O-])ccc1NCc1ccccc1	-79*	19	?	-2%	-4%	-1%
COc1ccc(-c2nn3c(-c4ccccc4)nnc3s2)cc1	-55*	-28	?	5%	-13%	-6%
CCC(Cc1ccccc1)NC(=O)c1ccc2nc(N3CCC(C)CC3)sc2c1 (centres undefined)	/	/	/	-3%	4%	/
COc1ccc(-c2c(-c3ccc(OCC(=O)NN)cc3O)n[nH]c2C)cc1OC	-5	-11	17%	-21%	-4%	-4%
Cc1cc(Cl)cc(C)c1OCCCCn1ccnc1	-26	3	5%	-1%	2%	-11%
COc1cc(O)cc(O)c1C(=O)/C=C/c1ccccc1	-106*	8	?	4%	?	?
CCc1cccc2c(C(=O)CN3C(=O)NC4(CCCCC4)C3=O)c[nH]c12	-2	-6	13µM*	-16%	-25%	-1%
